Test results reported in PubChem BioAssay (NCATS).
Several values for one entry are separate records, joined by “and”; a condition that tells them apart may be missing. Equal entries are not always repeated. Inconclusive results are not listed. Activity calls are given as the source filed them. Unless noted, the call rests on the fitted dose curve; in most records, active means well fitted curve in the direction sought with a large enough effect; inconclusive means small, poorly fitted or top-dose-only effect, or another doubt; inactive means no such curve, though single readings can be large; an effect the other way counts as inactive or inconclusive.

Legend:
[1] = target: Cytochrome P450 1A2 (Homo sapiens) (UniProt P05177); assay: p450-cyp1a2 (AID 410; calls by dose curve; further: potency means the concentration at half of the fitted maximal effect;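 on activity change, negative = inhibition: -100% = full effect of reference inhibitor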)
Cytochrome P450 1A2 (Homo sapiens), sequence (P05177 whole entry, looked up): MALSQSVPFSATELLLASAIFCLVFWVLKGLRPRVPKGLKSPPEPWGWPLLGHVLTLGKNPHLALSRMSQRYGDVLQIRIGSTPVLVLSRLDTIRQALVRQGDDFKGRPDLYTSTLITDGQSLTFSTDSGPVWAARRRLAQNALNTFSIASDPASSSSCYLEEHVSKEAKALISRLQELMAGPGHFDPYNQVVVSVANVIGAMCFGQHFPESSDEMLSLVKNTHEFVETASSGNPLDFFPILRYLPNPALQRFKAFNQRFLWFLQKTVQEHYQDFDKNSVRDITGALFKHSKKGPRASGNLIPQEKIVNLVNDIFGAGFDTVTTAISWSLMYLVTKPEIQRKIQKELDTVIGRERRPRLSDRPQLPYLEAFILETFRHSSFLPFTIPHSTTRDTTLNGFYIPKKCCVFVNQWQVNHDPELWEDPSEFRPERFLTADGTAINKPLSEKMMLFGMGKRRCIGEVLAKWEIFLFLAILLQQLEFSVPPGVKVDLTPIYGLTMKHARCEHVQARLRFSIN
How it was run: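 20nM CYP1A2 with 100uM Luciferin-ME (at Km) in 100mM KPO4; compound preincubated 10 min, NADPH regeneration added, 60 min at room temperature. Luciferin quantified by luminescence after detection reagent; normalized to 57 uM furafylline.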

[2] = target: Cytochrome P450 2D6 (Homo sapiens) (UniProt P10635); assay: qHTS Assay for Inhibitors and Substrates of Cytochrome P450 2D6 (AID 891); further: nearly all actives have a fitted effect of over 60% in size; further: potency means the concentration at half of the fitted maximal effect;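 on activity change, negative = inhibition: luciferin methyl ether substrate demethylated by CYP2D6 with NADPH regeneration; on the % scale 0 is the no-effect control and ±100 the full control effect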
Cytochrome P450 2D6 (Homo sapiens), sequence (P10635 whole entry, looked up): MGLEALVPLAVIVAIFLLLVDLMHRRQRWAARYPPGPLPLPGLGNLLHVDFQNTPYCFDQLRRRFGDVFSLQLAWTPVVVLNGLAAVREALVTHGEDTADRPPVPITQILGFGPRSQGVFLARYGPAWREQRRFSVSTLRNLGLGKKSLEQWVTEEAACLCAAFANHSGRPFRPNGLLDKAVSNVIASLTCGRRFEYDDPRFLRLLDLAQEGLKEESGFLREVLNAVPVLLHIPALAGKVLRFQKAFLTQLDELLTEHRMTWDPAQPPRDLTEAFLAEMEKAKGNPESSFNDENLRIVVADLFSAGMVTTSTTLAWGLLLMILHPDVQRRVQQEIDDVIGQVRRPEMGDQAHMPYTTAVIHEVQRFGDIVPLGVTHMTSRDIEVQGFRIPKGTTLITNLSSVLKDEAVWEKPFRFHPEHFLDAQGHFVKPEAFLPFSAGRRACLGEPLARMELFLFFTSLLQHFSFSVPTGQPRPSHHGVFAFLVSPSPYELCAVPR
How it was run: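 Human CYP2D6 (5 nM) with 30 uM Luciferin-ME EGE (at Km) in 100 mM KPO4, compound preincubated 10 min, then NADPH regeneration system for 60 min at room temperature. Luciferin read by luminescence; normalized to 1.43 uM quinidine.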

[3] = target: ATP-dependent 6-phosphofructokinase (Trypanosoma brucei brucei) (UniProt O15648); assay: qHTS Assay to Find Inhibitors of T. brucei phosphofructokinase: hit validation (AID 492961);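 further: luminescence reports ADP formed as PFK phosphorylates fructose-6-phosphate with ATP; on the % scale 0 is the no-effect control and ±100 the full control effect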
ATP-dependent 6-phosphofructokinase (Trypanosoma brucei brucei), sequence (O15648 whole entry, looked up): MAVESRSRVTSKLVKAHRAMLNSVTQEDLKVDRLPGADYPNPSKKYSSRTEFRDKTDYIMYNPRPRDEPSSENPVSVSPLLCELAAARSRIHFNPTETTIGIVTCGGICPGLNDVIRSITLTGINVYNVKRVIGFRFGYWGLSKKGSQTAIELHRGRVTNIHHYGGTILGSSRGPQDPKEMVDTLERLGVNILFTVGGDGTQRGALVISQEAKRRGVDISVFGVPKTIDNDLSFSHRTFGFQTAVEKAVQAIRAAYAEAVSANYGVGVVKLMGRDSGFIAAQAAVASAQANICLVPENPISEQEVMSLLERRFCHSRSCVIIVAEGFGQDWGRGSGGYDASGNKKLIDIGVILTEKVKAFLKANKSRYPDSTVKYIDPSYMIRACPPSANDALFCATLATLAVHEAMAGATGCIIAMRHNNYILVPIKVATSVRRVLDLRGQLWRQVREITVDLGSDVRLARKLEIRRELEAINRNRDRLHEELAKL
How it was run: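 In this biochemical qHTS validation, titrated compounds were tested against 1.25 nM PFK with 0.1 mM ATP and 0.5 mM F6P. Percent activity came from controls lacking or containing enzyme.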

7G8 = assay: qHTS profiling for inhibitors of Plasmodium falciparum proliferation (AID 504749); further: nearly all actives have a fitted effect of over 60% in size; further: potency means the concentration at half of the fitted maximal effect; conditions: P. falciparum in erythrocytes, SYBR Green DNA, 72 h; series mostly up to 12.8 µM
How it was run: (§1)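 Infected RBCs, 0.3% parasitemia/2.5% Hct final; cpd 72 h, 37 C, 5% CO2; lysis buffer with saponin/triton/SYBR Green I, o/n RT dark; FI 485/535; norm. to artemisinin (0.29 uM) and DMSO.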

CP215 = assay: as above; conditions: P. falciparum in erythrocytes, SYBR Green DNA, 72 h; series mostly up to 12.8 µM
How it was run: as §1

CP335 = assay: as above; conditions: P. falciparum in erythrocytes, SYBR Green DNA, 72 h; series mostly up to 12.8 µM
How it was run: as §1

DFO2036 = assay: as above; conditions: P. falciparum in erythrocytes, SYBR Green DNA, 72 h; series mostly up to 12.8 µM
How it was run: as §1

P93_24 = assay: as above; conditions: P. falciparum in erythrocytes, SYBR Green DNA, 72 h; series mostly up to 12.8 µM
How it was run: as §1

TAB109 = assay: as above; conditions: P. falciparum in erythrocytes, SYBR Green DNA, 72 h; series mostly up to 12.8 µM
How it was run: as §1

[4] = target: Cytochrome P450 3A4 (Homo sapiens) (UniProt P08684); assay: qHTS Assay for Inhibitors and Substrates of Cytochrome P450 3A4 (AID 884); further: nearly all actives have a fitted effect of over 50% in size; further: potency means the concentration at half of the fitted maximal effect; on activity change, negative = inhibition: on the % scale 0 is the no-effect control and ±100 the full control effect
Cytochrome P450 3A4 (Homo sapiens), sequence (P08684 whole entry, looked up): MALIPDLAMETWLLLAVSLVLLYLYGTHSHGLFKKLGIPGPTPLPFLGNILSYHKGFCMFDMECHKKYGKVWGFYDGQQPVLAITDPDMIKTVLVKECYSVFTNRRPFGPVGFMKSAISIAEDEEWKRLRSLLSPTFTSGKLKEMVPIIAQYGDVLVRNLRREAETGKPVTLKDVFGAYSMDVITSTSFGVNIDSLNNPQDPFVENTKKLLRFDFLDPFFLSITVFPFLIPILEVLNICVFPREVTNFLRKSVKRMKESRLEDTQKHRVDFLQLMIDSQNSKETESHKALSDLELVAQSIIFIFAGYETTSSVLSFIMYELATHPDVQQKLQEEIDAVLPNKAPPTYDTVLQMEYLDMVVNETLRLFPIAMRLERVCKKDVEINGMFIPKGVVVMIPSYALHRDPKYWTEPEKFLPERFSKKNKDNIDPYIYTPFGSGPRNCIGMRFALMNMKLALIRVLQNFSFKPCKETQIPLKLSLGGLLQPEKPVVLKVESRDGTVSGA
How it was run: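 20 nM human CYP3A4 with 25 uM Luciferin-PPXE (at KM) in 200 mM KPO4, preincubated 10 min with compound; NADPH regeneration started a 60 min RT reaction. Luciferin detected by luminescence, normalized to 57 uM ketoconazole as full inhibition.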

[5] = target: Cytochrome P450 3A4 (Homo sapiens) (UniProt P08684); assay: qHTS Assay for Activators of Cytochrome P450 3A4 (AID 885); further: nearly all actives have a fitted effect of over 65% in size
How it was run: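 Signal was normalized against complete inhibition by 57 uM ketoconazole. The reaction used 20nM CYP3A4 with 25uM Luciferin-PPXE, 10-min compound preincubation and a 60-min NADPH-supported step at RT.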

[6] = Confirmation and Secondary Assay for Modulators of Hemoglobin Beta Chain Splicing at IVS2 654 locus (AID 910);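 further: HeLa cells stably carrying EGFP split by mutant beta-globin IVS2-654 intron; per-well total GFP intensity by laser scanning cytometry after 2-day treatment; % of control where 0% means no effect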
How it was run: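 Readout: per-well total peak green fluorescence (488 nm ex, 500–520 nm em) from objects 5–250 µm, reflecting correct splicing of an EGFP-654 reporter. Compounds were applied for 2 days at 37 °C to overnight-plated HeLa EGFP-654 cells; controls were DMSO and 500 nM IVS2-654 PNA.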

[7] = Confirmation and Secondary Assay for Modulators of Hemoglobin Beta Chain Splicing at IVS2 705 locus (AID 930);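 further: HeLa cells stably expressing the EGFP-705 splicing reporter; GFP fluorescence per well restored by corrected splicing of the IVS2-705 intron in EGFP; % of control where 0% means no effect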
How it was run: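 First, HeLa EGFP-705 cells are seeded at 500/well in Optimem with 2% FCS and left overnight. Next, compound or DMSO is added for 2 days. Finally wells are laser-scanned and total peak GFP intensity scored.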

[8] = NFAT Signaling Pathway (AID 444; active means well fitted curve in either direction with a large enough effect, not every such curve was filed as active;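 further: carbachol stimulus at about its EC50 of 1 µM final; on the % scale 0 is the no-effect control and ±100 the full control effect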); conditions: Jurkat NFAT-bla M1, carbachol, beta-lactamase ratio, 5 h; at 17.2 µM (top of the series) unless noted
How it was run: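 Read-out: CCF4 FRET ratio (460 nm/530 nm) after 1 h RT dye loading, used for %activity and AC50 from titration series. Cells: Jurkat NFAT-β-lactamase/M1 line, treated with compound plus 1 uM carbachol for 5 h, 37 °C.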

[9] = target: DNA dC->dU-editing enzyme APOBEC-3G (Homo sapiens) (UniProt Q9HC16); assay: qHTS for inhibitors of Vif-A3G interactions: Validation (AID 588379); further: 0% is about no effect
DNA dC->dU-editing enzyme APOBEC-3G (Homo sapiens), sequence (Q9HC16 whole entry, looked up): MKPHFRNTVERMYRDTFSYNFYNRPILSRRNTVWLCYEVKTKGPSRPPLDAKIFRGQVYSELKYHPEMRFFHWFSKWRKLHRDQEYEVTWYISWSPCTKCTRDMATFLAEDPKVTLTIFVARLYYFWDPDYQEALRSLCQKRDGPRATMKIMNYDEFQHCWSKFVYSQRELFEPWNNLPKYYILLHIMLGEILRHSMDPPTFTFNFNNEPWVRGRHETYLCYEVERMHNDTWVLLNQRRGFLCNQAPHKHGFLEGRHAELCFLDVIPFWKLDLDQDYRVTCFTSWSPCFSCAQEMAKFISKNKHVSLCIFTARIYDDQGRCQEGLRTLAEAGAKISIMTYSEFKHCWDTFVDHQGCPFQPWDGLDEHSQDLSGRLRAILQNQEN
How it was run: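 HeLa cells stably expressing Vif and A3G-eYFP, 700 cells/well, incubated overnight at 37 deg C, then exposed to compound overnight at 37 deg C. Inhibition of Vif-mediated degradation read as increased yellow fluorescence (Ex 488/Em 500-530) by laser-scanning cytometry.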

[10] = S16 Schwann cell PMP22 intronic element firefly luciferase assay (AID 624032);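 further: plate controls were DMSO for no effect and PTC124 positive control mean for full effect; nearly all actives have a fitted effect of over 30% in size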
How it was run: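 Luciferase reporter of PMP22 intronic-element expression in stably transfected S16 rat Schwann cells, read by ONE-Glo luminescence after 24 h compound exposure at 37 C. Activity scaled between DMSO (0%) and positive-control PTC124; concentration-effect curves quality-classified.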

[11] = S16 Schwann cell PMP22 intronic element beta-lactamase assay (AID 624044; calls by dose curve;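 further: 0% = DMSO and -100% = potassium clavulanate positive control; nearly all actives have a fitted effect of over 15% in size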)
How it was run: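 Rat S16 Schwann cells with beta-Lac driven by a PMP22 intronic element, compound-treated 24 h at 37 °C. LiveBLAzer FRET B/G read: 460 nm normalized to potassium clavulanate vs DMSO; 535 nm FRET as viability; concentration-effect curves classified.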

DIV17 = assay: qHTS profiling for inhibitors of Plasmodium falciparum proliferation (AID 504749); further: nearly all actives have a fitted effect of over 60% in size; further: potency means the concentration at half of the fitted maximal effect; conditions: P. falciparum in erythrocytes, SYBR Green DNA, 72 h; series mostly up to 12.8 µM
How it was run: as §1

GB4 = assay: as above; conditions: P. falciparum in erythrocytes, SYBR Green DNA, 72 h; series mostly up to 12.8 µM
How it was run: as §1

ICS = assay: as above; conditions: P. falciparum in erythrocytes, SYBR Green DNA, 72 h; series mostly up to 12.8 µM
How it was run: as §1

O[C@@](CCN1CCCCC1)(c1ccccc1)[C@@H]1C[C@H]2C=C[C@@H]1C2
inactive: Potency [1]
active: Potency [2] 2000 nM

C[C@@H]1C[C@H](OC(=O)c2ccccc2O)CC(C)(C)C1
active: Potency [1] 12.6 µM

O=C(OC[C@@H](O)CO)c1ccccc1Nc1ccnc2cc(Cl)ccc12
active: Potency [1] 5.01 µM | Potency (7G8) 3.98 µM
inactive: outcome [3] | Potency (CP215) | Potency (CP335) | Potency (DFO2036) | Potency (P93_24) | Potency (TAB109)

CC(=O)N[C@H]1[C@@H](O[C@@H](C)C(=O)O)[C@H](O)[C@H](CO)O[C@@H]1O
inactive: Potency [1]

C[C@@H](Cc1cccc(C(F)(F)F)c1)NCCOC(=O)c1ccccc1
active: Potency [1] 0.794 µM | Potency [2] 15.8 nM

COc1cccc(-c2nc(NCCc3c[nH]c4ccc(OC)cc34)c3ccccc3n2)c1
active: Potency [1] 1.58 µM | Potency [4] 2 µM
inactive: Potency [5] | Potency [6] | Potency [7]

CC[C@H](C)C(=O)O[C@@H]1C[C@H](C)C=C2C=C[C@H](C)[C@@H](CC[C@H]3C[C@@H](O)CC(=O)O3)[C@H]21
inactive: Potency [1] | activity change, negative = inhibition [8] 11.4%

O=C(O)[C@@H](O)[C@@H](O)[C@@H](O[C@H]1O[C@@H](CO)[C@@H](O)[C@@H](O)[C@@H]1O)[C@@H](O)CO
inactive: Potency [1]

NCCC(=O)N[C@@H](Cc1cnc[nH]1)C(=O)O
inactive: Potency [1] | Potency [4] | Potency [2] | outcome [9]

CCCCC[C@H](O)/C=C\[C@H]1[C@H](C/C=C\CCCC(=O)O)[C@@H](O)C[C@H]1O (tested in a mixture with another compound)
inactive: activity change, negative = inhibition [8] 11.1% | outcome [3] | Potency [10] | Potency [11] | Potency (7G8) | Potency (CP215) | Potency (CP335) | Potency (DFO2036) | Potency (DIV17) | Potency (GB4) | Potency (ICS) | Potency (P93_24) | Potency (TAB109)

C/C(=C(/CCO)SSC[C@@H]1CCCO1)N(C=O)Cc1cnc(C)nc1N
inactive: Potency [1] | activity change, negative = inhibition [8] -21.3% | Potency [5]

Cc1cc2ccc(=O)oc2cc1OC[C@@H](O)C(C)(C)O
active: Potency [1] 39.8 µM
inactive: Potency [4] | Potency [2] | outcome [9]

C[C@@]12CC[C@@H]3c4ccc(O)cc4CC[C@H]3[C@H]1C[C@@H](O)[C@H]2O
inactive: Potency [1] | activity change, negative = inhibition [8] -13%

CCC(=O)[C@@]1(C)[C@H](C)C[C@@H]2[C@@H]3CCC4=CC(=O)C=C[C@@]4(C)[C@H]3[C@H](O)C[C@]21C
inactive: Potency [1] | outcome [3] | Potency [10] | Potency [11] | Potency (CP215) | Potency (DFO2036) | Potency (DIV17) | Potency (GB4) | Potency (TAB109)
active: Potency (7G8) 2 µM | Potency (ICS) 3.55 µM

O=C1O[C@@H]([C@@H](O)CO)[C@@H](O)[C@H]1O
inactive: activity change, negative = inhibition [8] -7.5% | outcome [3] | Potency [10] | Potency [11] | Potency (7G8) | Potency (CP215) | Potency (CP335) | Potency (DFO2036) | Potency (DIV17) | Potency (GB4) | Potency (ICS) | Potency (P93_24)

CCN(CC)CCOC(=O)[C@@H](c1ccccc1)C1CCCCC1
active: Potency [2] 631 nM
inactive: Potency [5]

CC=C(/C(=C/C)c1ccc(O)cc1)c1ccc(O)cc1
inactive: Potency [5] | outcome [3] | Potency [10] | Potency [11] | Potency (7G8) | Potency (CP215) | Potency (CP335) | Potency (DFO2036) | Potency (DIV17) | Potency (GB4) | Potency (ICS) | Potency (P93_24) | Potency (TAB109)

COc1ccc([C@@H]2CC(=O)c3c(O)cc(O)cc3O2)cc1O
inactive: activity change, negative = inhibition [8] -2.52% | Potency [5] | outcome [9]
active: Potency [4] 15.8 µM

COc1cc2nc(N3CCN(C(=O)[C@@H]4CCCO4)CC3)nc(N)c2cc1OC
inactive: activity change, negative = inhibition [8] 12.6% | outcome [3] | Potency [10] | Potency (7G8) | Potency (CP215) | Potency (CP335) | Potency (DFO2036) | Potency (DIV17) | Potency (GB4) | Potency (ICS) | Potency (P93_24) | Potency (TAB109)

C[C@@](N)(C(=O)O)c1cccc(CC(=O)O)c1
inactive: outcome [9]

CC(=O)O[C@H]1C[C@@]2(C)[C@H](C[C@@H](O)[C@H]3[C@@]4(C)CC[C@@H](O)[C@@H](C)[C@H]4CC[C@@]32C)C1=C(CCC=C(C)C)C(=O)O
inactive: Potency [10] | Potency [11] | Potency (CP215) | Potency (CP335) | Potency (DFO2036) | Potency (GB4) | Potency (P93_24) | Potency (TAB109)

C[C@@H](CN1c2ccccc2Sc2ccccc21)N(C)C
active: Potency [2] 2 µM and 316 nM

Nc1ncn([C@H]2O[C@@H](CO)[C@@H](O)[C@@H]2O)c(=O)n1
inactive: activity change, negative = inhibition [8] -16.5%

C1CCC(C(C[C@@H]2CCCCN2)C2CCCCC2)CC1
active: Potency [2] 501 nM

CC(C)(C)NC[C@H](O)COc1cccc2c1C[C@@H](O)[C@@H](O)C2
inactive: activity change, negative = inhibition [8] -3.7% | outcome [3] | Potency [10] | Potency [11] | Potency (7G8) | Potency (CP215) | Potency (CP335) | Potency (DIV17) | Potency (GB4) | Potency (ICS) | Potency (P93_24) | Potency (TAB109)
